Bioassay records as filed in PubChem.
Shown are actives, neighbours in structure and some others; about 28% of the full set was active somewhere.
CYP2C19 act: human CYP2C19 activators, primary screen, biochemical, luminescence; Cytochrome P450 2C19 (Homo sapiens), P33261; 96,000 tested, under 10 active; activation factor at 5 µM; recombinant CYP2C19, luciferin-H EGE luminescence; stronger effect = higher value; 0 = fully inhibited enzyme, 1 = untreated enzyme;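 active = activation factor of at least 2 at 5 µM in the primary screen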;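 note: 0 = wells with 2.5 mM tranylcypromine and 1 = vehicle-only wells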
Pyk2 oligo antag: antagonists of Pyk2 self-association, primary screen, Q293 cells, FERM NanoBiT luminescence, HTS; z-score (the deposit names both 25 µM and 10 µM); Protein-tyrosine kinase 2-beta (Homo sapiens), Q14289; AID 1347419, 2020; 0.83% of 99,000 active; stronger effect = lower value;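 active = Z-score of -3 or lower, scaled per plate to the spread of control and sample wells; inactive = z-score above -3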;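 note: negative z-score means lost luminescence so less FERM oligomerization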
Target sequence (Q14289 whole entry, looked up): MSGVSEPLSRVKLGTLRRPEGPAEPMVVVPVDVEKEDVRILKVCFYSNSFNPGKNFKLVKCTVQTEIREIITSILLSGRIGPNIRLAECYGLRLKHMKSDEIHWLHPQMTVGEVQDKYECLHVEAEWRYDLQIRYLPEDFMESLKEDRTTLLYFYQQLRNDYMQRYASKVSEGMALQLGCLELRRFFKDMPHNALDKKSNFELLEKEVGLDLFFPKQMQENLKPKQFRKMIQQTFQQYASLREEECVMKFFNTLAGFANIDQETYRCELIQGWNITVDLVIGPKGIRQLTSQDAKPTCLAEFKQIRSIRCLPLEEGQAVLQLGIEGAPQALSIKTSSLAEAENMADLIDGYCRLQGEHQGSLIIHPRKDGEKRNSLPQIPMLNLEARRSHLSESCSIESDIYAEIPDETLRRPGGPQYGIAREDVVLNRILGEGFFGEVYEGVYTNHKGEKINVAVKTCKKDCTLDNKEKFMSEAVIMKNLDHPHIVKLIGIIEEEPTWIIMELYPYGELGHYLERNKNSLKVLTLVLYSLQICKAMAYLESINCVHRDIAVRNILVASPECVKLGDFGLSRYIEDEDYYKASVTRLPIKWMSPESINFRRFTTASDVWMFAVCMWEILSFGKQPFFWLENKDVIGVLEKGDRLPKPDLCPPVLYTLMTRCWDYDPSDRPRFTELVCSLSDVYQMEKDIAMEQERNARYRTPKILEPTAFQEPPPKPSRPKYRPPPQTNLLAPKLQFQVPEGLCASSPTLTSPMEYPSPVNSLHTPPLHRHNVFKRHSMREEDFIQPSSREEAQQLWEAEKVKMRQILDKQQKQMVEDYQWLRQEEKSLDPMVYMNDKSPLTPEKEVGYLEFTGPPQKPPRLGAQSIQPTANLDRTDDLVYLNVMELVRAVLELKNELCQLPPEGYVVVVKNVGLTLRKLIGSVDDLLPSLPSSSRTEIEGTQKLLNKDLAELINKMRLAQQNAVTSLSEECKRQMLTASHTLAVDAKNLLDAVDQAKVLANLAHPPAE
CYP2C9 inhib: blockers of cytochrome P450 2C9 activity – biochemical, luminescence, ADME assay, primary screen | inhibition, % at 5 µM | CYP2C9 Supersomes, luciferin-H conversion | 20% of 96,000 active | P11712 | AID 777, 2007;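 active = blocking of liver enzyme CYP2C9 beyond about 50% at 5 µM, limit read from the data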
CYP2C9 activ: human CYP2C9 activators, primary screen, biochemical, luminescence. recombinant CYP2C9, luciferin-H conversion; stronger effect = higher value; factor 1 = untreated enzyme, 0 = blocked. activation factor at 5 µM. 1.4% of 96,000 active. AID 1024, 2008;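 active = activation factor of 2 or more for CYP2C9 at a 5 µM dose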;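 note: 0 = sulfaphenazole-blocked wells and 1 = vehicle-only wells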
CYP2C19 inhib: blockers of cytochrome P450 2C19 activity – biochemical, luminescence, ADME assay, primary screen; CYP2C19 Supersomes, luciferin-H EGE luminescence, 30 min; inhibition, % at 5 µM; 21% of 96,000 active;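 active = CYP2C19 inhibition above a set limit at 5 µM in the primary screen, cut at about 50% in these data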;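 note: plate controls were negative control wells for no effect and 2.5 mM tranylcypromine positive control for full effect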
* = called active by the depositor.

Screening COc1ccc(CCNC(=O)CN2CCCc3ccccc32)cc1OC returned CYP2C19 act 0.3, Pyk2 oligo antag 0.33, CYP2C9 inhib 59.3*, CYP2C9 activ 0.4 and CYP2C19 inhib 74.3*.
For Cc1ccc(C2=CC(c3cccs3)n3nnnc3N2)cc1 (stereo not drawn) the results were CYP2C19 act 0, Pyk2 oligo antag -0.46, CYP2C9 inhib 81.5*, CYP2C9 activ 0.2 and CYP2C19 inhib 97.4*.
Screening CCNC(=S)NNC(=O)c1cc(-c2cccc(OCC)c2)nc2ccccc12 returned CYP2C19 act 0.6, Pyk2 oligo antag 0.43, CYP2C9 inhib 84.1*, CYP2C9 activ 0.2 and CYP2C19 inhib 37.6.
For COc1ccc(/C=N/NC(=O)c2cccnc2)cc1CSc1nc2ccccc2s1 the results were Pyk2 oligo antag -2.95.
`COc1nc(Oc2ccc(C(=O)OCC(N)=O)cc2)nc(N(C)C)n1` gave CYP2C19 act 1.1, Pyk2 oligo antag 0.47, CYP2C9 inhib -16.3, CYP2C9 activ 1.2 and CYP2C19 inhib -12.1.
Cc1nc(NC(=O)c2ccccc2)sc1-c1csc(N)n1 was read as CYP2C19 act 0.8, Pyk2 oligo antag -0.07, CYP2C9 inhib 54.4*, CYP2C9 activ 0.5 and CYP2C19 inhib 19.4.
Screening O=C(NCS(=O)(=O)c1ccccc1)c1ccccc1 returned CYP2C19 act 0.3, Pyk2 oligo antag 0.46, CYP2C9 inhib 11.9, CYP2C9 activ 0.9 and CYP2C19 inhib 70.3*.
`CCN(CC)C(=O)CSc1nc2ccccc2c(=O)n1CCC(=O)NCc1ccc(F)cc1` gave CYP2C19 act 0.4, Pyk2 oligo antag -0.44, CYP2C9 inhib 91.6*, CYP2C9 activ 0.1 and CYP2C19 inhib 57.0*.
For O=C(CN(Cc1ccccc1Cl)C(=O)c1ccc(CN2CCOCC2)o1)NCc1ccccc1 the results were CYP2C19 act 0.9, Pyk2 oligo antag 0.42, CYP2C9 inhib 10.3, CYP2C9 activ 0.9 and CYP2C19 inhib 11.0.
`O=C(Nc1nonc1NC(=O)C1CCCCC1)C1CCCCC1` gave CYP2C19 act 0.9, Pyk2 oligo antag 0.33, CYP2C9 inhib 27.0, CYP2C9 activ 0.7 and CYP2C19 inhib 14.0.
`O=C(NNC(=O)c1ccccc1Br)c1ccc(Cl)c(Cl)c1` gave CYP2C19 act 0.8, Pyk2 oligo antag 0.97, CYP2C9 inhib -122.9, CYP2C9 activ 2.2* and CYP2C19 inhib 24.5.
Screening COC(=O)c1cccc(OCC(O)Cn2ccnc2)c1 (stereo not drawn) returned CYP2C19 act 0, Pyk2 oligo antag -0.24, CYP2C9 inhib 87.8*, CYP2C9 activ 0.1 and CYP2C19 inhib 100.4*.
CS(=O)(=O)Nc1ccccc1C(=O)Nc1ccc2c(c1)OCCO2 was read as CYP2C19 act 0.9, Pyk2 oligo antag -0.13, CYP2C9 inhib 73.4*, CYP2C9 activ 0.3 and CYP2C19 inhib 10.7.
Screening OC(COc1ccc2c(c1)OCO2)CN1CCc2ccccc2C1 (stereo not drawn) returned CYP2C19 act 0.6, Pyk2 oligo antag 0.83, CYP2C9 inhib 8.0, CYP2C9 activ 0.9 and CYP2C19 inhib 42.6.
Screening CN(C)S(=O)(=O)N1CCN(Cc2ccccc2)CC1 returned CYP2C19 act 0.1, Pyk2 oligo antag 0.04, CYP2C9 inhib 24.9, CYP2C9 activ 0.8 and CYP2C19 inhib 92.9*.
For Cc1cccc(NC(=O)/C=C/c2cccs2)n1 the results were CYP2C19 act 0.8, Pyk2 oligo antag -0.63, CYP2C9 inhib 2.7, CYP2C9 activ 1 and CYP2C19 inhib 15.8.
`c1ccc(COc2ccc(-c3csnn3)cc2)cc1` gave CYP2C19 act 0.3, Pyk2 oligo antag 0.3, CYP2C9 inhib 45.4, CYP2C9 activ 0.5 and CYP2C19 inhib 68.2*.
Screening CCOC(=O)Cc1csc(NC(=O)c2cc(OC)cc(OC)c2)n1 returned Pyk2 oligo antag -0.6.
`CCCCOC(=O)c1c(C)oc2ccc(NS(=O)(=O)c3ccc4c5c(cccc35)C(=O)N4)cc12` gave CYP2C19 act 0.3, Pyk2 oligo antag -2.15, CYP2C9 inhib 95.9*, CYP2C9 activ 0 and CYP2C19 inhib 65.8*.
`C/C=C/c1c(F)c(F)c(Oc2ccc(C(=O)O)cc2)c(F)c1F` gave CYP2C19 act 1, Pyk2 oligo antag -0.98, CYP2C9 inhib 81.0*, CYP2C9 activ 0.2 and CYP2C19 inhib 0.7.
CC(=O)NS(=O)(=O)c1cccnc1Nc1ccc(Cl)cc1 was read as CYP2C19 act 1, Pyk2 oligo antag 1.61, CYP2C9 inhib 84.9*, CYP2C9 activ 0.2 and CYP2C19 inhib 4.9.
Screening O=C(Nc1ccc(Br)cc1F)C1CCN(c2nnc(-n3cccc3)s2)CC1 returned CYP2C19 act 1.1, CYP2C9 inhib -0.5, CYP2C9 activ 1 and CYP2C19 inhib -5.2.
For O=c1c2ccccc2nnn1CSc1nnc2sc3ccccc3n12 the results were CYP2C19 act 0.8, CYP2C9 inhib -74.4, CYP2C9 activ 1.7 and CYP2C19 inhib 20.4.
For Cc1cc(C)cc(-n2c(SCC(=O)NCc3ccco3)nc3ccccc3c2=O)c1 the results were CYP2C19 act 1, Pyk2 oligo antag -1.84, CYP2C9 inhib 21.6, CYP2C9 activ 0.8 and CYP2C19 inhib 3.7.
`CCC(C)C(NC(=O)OC(C)(C)C)C(=O)NC(C(=O)N1CCCC1C(N)=O)C(C)CC` (stereo not drawn) gave CYP2C19 act 1, Pyk2 oligo antag 0.08, CYP2C9 inhib -3.3, CYP2C9 activ 1 and CYP2C19 inhib 3.5.
CC(C)C(NC(=O)OCc1ccccc1)C(=O)NCC(=O)OC(C)(C)C (stereo not drawn) was read as CYP2C19 act 0.2, Pyk2 oligo antag 1.41, CYP2C9 inhib 13.5, CYP2C9 activ 0.9 and CYP2C19 inhib 82.6*.
`Cc1ccc(S(=O)(=O)Oc2ccc(/C=C3\N=C(c4cccc(C)c4)OC3=O)cc2)cc1` gave CYP2C19 act 1, Pyk2 oligo antag 0.35, CYP2C9 inhib 26.0, CYP2C9 activ 0.7 and CYP2C19 inhib 4.0.
For O=C(NNC1=C(C(=O)C(F)(F)F)CCC1)c1ccccc1Cl the results were CYP2C19 act 1.1, Pyk2 oligo antag 0.89, CYP2C9 inhib 95.7*, CYP2C9 activ 0 and CYP2C19 inhib -10.1.
OCCn1c(Cl)nc2ccccc21 was read as Pyk2 oligo antag 0.95.
